Each compound was assayed against T1, Transcription intermediary factor 1-alpha (Homo sapiens) (UniProt O15164). Conditions: Compound concentration 20.0 uM, Protein concentration 2.0 uM, Result type QC Liability.
T1 sequence (whole entry): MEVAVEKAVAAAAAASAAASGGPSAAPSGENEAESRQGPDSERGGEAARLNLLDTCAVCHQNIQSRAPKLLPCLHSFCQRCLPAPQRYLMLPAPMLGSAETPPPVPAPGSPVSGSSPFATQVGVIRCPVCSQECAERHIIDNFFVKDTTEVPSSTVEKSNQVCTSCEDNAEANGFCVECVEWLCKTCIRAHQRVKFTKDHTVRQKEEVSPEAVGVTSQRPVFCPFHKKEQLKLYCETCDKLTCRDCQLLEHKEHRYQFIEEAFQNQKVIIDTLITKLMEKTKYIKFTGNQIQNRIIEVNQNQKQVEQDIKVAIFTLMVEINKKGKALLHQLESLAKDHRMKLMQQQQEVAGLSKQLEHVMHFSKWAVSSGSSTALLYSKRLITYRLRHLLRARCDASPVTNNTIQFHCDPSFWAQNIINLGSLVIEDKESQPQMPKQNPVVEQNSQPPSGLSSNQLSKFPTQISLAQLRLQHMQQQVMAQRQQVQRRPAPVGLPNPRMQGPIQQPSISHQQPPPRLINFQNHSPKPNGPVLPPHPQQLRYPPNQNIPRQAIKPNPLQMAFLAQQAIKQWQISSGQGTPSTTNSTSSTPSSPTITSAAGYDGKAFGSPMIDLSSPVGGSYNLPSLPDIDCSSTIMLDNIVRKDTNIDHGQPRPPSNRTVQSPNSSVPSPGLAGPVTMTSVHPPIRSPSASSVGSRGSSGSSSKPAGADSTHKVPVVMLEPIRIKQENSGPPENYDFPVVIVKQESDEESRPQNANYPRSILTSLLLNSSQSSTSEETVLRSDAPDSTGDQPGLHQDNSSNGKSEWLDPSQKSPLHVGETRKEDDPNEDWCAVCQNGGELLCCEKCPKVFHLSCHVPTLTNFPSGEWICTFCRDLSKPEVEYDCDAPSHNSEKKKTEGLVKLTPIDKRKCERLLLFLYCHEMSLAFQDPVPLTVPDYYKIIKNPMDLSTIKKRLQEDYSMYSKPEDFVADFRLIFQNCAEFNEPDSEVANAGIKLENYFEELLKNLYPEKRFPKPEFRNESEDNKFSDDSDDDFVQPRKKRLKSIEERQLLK
Compound CC1CCN(C(=O)[C@@H](CCn2cccc2C#N)NS(=O)(=O)c2cccc3[nH]ccc23)CC1 has a ΔTm of 0.52 °C.
CC(C)c1cnn2c(NCc3ccccc3)cc(NCCCCCCN)nc12 showed a ΔTm of -3.25 °C.
For CC1CCN(c2ccnc(NCc3cn(C)cn3)n2)CC1, the ΔTm was -0.77 °C.
Work on c1ccc2c(c1)SCc1c-2[nH]c2ccccc12 yielded a ΔTm of -7.68 °C.
For CC(=O)O[C@H]1C(=O)[C@@]2(C)[C@H]([C@H](OC(=O)c3ccccc3)[C@]3(O)C[C@H](OC(=O)[C@H](O)[C@@H](NC(=O)c4ccccc4)c4ccccc4)C(C)=C1C3(C)C)[C@]1(OC(C)=O)CO[C@@H]1C[C@@H]2O, the ΔTm was -0.24 °C.
For CNC(=O)COc1cc2cc(Nc3nc(N4CCC(C(=O)N(C)C)CC4)ncc3Cl)cc(OC)c2n(C)c1=O, the ΔTm was -0.08 °C.
In the case of CC[C@@H](C(=O)OC)n1c(=O)c2ccccc2n(Cc2cn(C)c3cccc(C)c23)c1=O, the ΔTm is reported as 0.71 °C.
Work on CN(C)C(=O)c1cc2cnc(Nc3ccc(N4CCN(CCCCNC(=O)COc5cccc6c5C(=O)N(C5CCC(=O)NC5=O)C6=O)CC4)cn3)nc2n1C1CCCC1 (centres undefined) yielded a ΔTm of -1.79 °C.
With CO[C@H]1C[C@@H]2CC[C@@H](C)[C@@](O)(O2)C(=O)C(=O)N2CCCC[C@H]2C(=O)O[C@H]([C@H](C)C[C@@H]2CC[C@@H](O)[C@H](OC)C2)CC(=O)[C@H](C)/C=C(\C)[C@@H](O)[C@@H](OC)C(=O)[C@H](C)C[C@H](C)/C=C/C=C/C=C/1C the ΔTm was -0.81 °C.
With CCCCCNC(=O)N1CCC(CN(Cc2ccc(Cl)cc2)Cc2ccc([N+](=O)[O-])s2)C1 (centres undefined) the ΔTm was -3.43 °C.
COC1(C#Cc2ccc(Cl)c(-c3ncc4c(n3)-c3sc(NC(C)=O)nc3CC4)c2)CCN(C)CC1 showed a ΔTm of -3.35 °C.
Work on Cc1cc(C)nc(Nc2ncc(C(=O)NCCc3c(C)[nH]c4ccccc34)cn2)c1 yielded a ΔTm of -1.3 °C.
With O=C(O)CCn1c2c(c3ccccc31)C[C@H](NS(=O)(=O)c1ccc(F)cc1)CC2 the ΔTm was -1.73 °C.
In the case of COc1cc(C(=O)NC2CCN(C)CC2)ccc1Nc1ncc(C(F)(F)F)c(NCc2ccc(C)cc2N(C)S(C)(=O)=O)n1, the ΔTm is reported as -3.38 °C.
Work on O[C@]1(C(F)(F)F)CCCC[C@H]1Nc1ccc(F)cc1 yielded a ΔTm of -2.51 °C.
Cc1sc(C(=O)c2cncnc2N[C@@H]2C[C@H](COS(N)(=O)=O)[C@@H](O)C2)cc1[C@@H]1NCCc2ccc(Cl)cc21 was tested, and the ΔTm was -0.84 °C.
Compound COc1ncc(-c2cc(-c3ncc(CN4C[C@@H](C)O[C@@H](C)C4)o3)c3cn[nH]c3c2)cc1NS(C)(=O)=O has a ΔTm of -1.87 °C.
Compound C1=Cc2ccccc2C(=C2CCN(CCCCc3nnn[nH]3)CC2)c2ccccc21 has a ΔTm of -0.3 °C.
Work on FC(F)c1cncc(-c2ccc3ncc4nnc(C5=CCCOCC5)n4c3c2)c1 yielded a ΔTm of 0.23 °C.
For Cc1n[nH]c2ncc(C(=O)N3CCC[C@H]3c3ccc(Cl)cc3)cc12, the ΔTm was -1.73 °C.
CC/C(=C(\c1ccccc1)c1ccc(OCCN(C)C)cc1)c1ccccc1 was tested, and the ΔTm was -5.01 °C.
C[C@H](CCOc1cccc(CC(=O)O)c1)N(Cc1cccc(C(F)(F)F)c1Cl)CC(c1ccccc1)c1ccccc1 was tested, and the ΔTm was -0.56 °C.
With CNc1nc(-c2ccc3c(N)n[nH]c3c2)cc(N2C[C@@H](C(=O)NC3CCCCC3)CC[C@H]2C)n1 the ΔTm was -2.05 °C.
CCCCC(C)(O)C/C=C/[C@H]1[C@H](O)CC(=O)[C@@H]1CCCCCCC(=O)O (some centres undefined) showed a ΔTm of -0.79 °C.
With C[C@@H]1COCCN1c1cc(=O)n2c(n1)N(Cc1cncc(Cl)c1)[C@H](C(F)(F)F)CC2 the ΔTm was -0.61 °C.
Work on N#Cc1ccc(C#CC[C@@H](C#N)NC(=O)[C@@H]2CCCCN2)cc1F yielded a ΔTm of 0.36 °C.
Cc1cccc(CC(=O)N2CCc3c2ccc(-c2cn(C)c4ncnc(N)c24)c3F)n1 showed a ΔTm of -2.22 °C.
Cc1c(N2CCNCC2)nc2ccc(Br)cc2c1C(=O)NC[C@H](CCC(=O)O)c1ccccc1Cl showed a ΔTm of -1.51 °C.
In the case of CN[C@@H](C)C(=O)N[C@H](C(=O)N1CCC[C@H]1C(=O)Nc1sc(-c2ncco2)nc1-c1ccccc1)C1CCCCC1, the ΔTm is reported as -2.9 °C.
Cn1c(C2(NC(=O)c3ccc(NCC4CCCCC4)nc3)CCC2)nc2ccc(/C=C/C(=O)O)cc21 showed a ΔTm of 0.39 °C.
With CC(C)N(C(=O)C1CCOCC1)c1cc(F)c(Oc2ncc(Cn3nccn3)cc2C(F)(F)F)cc1C(=O)O the ΔTm was 0.13 °C.
In the case of CN[C@@H](C)C(=O)N[C@H](C(=O)N1CCC[C@H]1C(=O)N[C@@H]1CCCc2ccccc21)C1CCCCC1, the ΔTm is reported as -1.41 °C.
Work on COCCN1CCN(CCn2ccc(Nc3ncc4c(n3)-c3c(nn(C)c3-c3ccccc3)C[C@H]4C)n2)CC1 yielded a ΔTm of -2.88 °C.
Compound Cc1[nH]nc(C(F)(F)F)c1Cc1sc2c(c1C(=O)N1C[C@](C)(O)CO1)c(=O)n(C)c(=O)n2C(C)C has a ΔTm of -0.8 °C.
O=C(NC1CCNCC1)c1n[nH]cc1NC(=O)c1c(Cl)cccc1Cl gave a ΔTm of -1.34 °C.
With O=C(O)c1ccc(OCCCc2ccc(OCCCCOC3CCCCC3)cc2)c(C(=O)NC2CCCC(C(=O)O)C2)c1 (centres undefined) the ΔTm was 0.3 °C.
CCN1C(=O)N(c2c(F)c(OC)cc(OC)c2F)Cc2cnc3[nH]c(CN4CCOCC4)cc3c21 was tested, and the ΔTm was -3.85 °C.
COc1cc(Cl)c(C(=O)N[C@@H](CN[C@H]2CC[C@@H](N)CC2)Cc2ccc(C#N)cc2)cc1-c1ccc(CN[C@H](C)c2ccc(C)cc2)o1 showed a ΔTm of -2.42 °C.
CNCc1ccc(-c2cc(-c3nc(-c4ccc(S(=O)(=O)C(C)C)cc4)cnc3N)on2)cc1 gave a ΔTm of -0.96 °C.

From ChEMBL document CHEMBL5308504, “Tm Shift (DSF) assay results for EUbOPEN Chemogenomics Library” (2023)
